In PubChem BioAssay AID504690 (Sanford-Burnham Center for Chemical Genomics, 2011):
The whole screen tested about 350,000 compounds, of which about 2,700 (0.77%) were called active. The list comes from a sample in which actives are over-represented; it also holds similar structures and randomly drawn compounds. A number with no mark means an inactive call.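 The calls were made as follows: active = inhibition reaching at least a set limit at 20 µM in the primary screen (cut at about 59% in these data); inactive = the rest.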

test system: glucose-6-phosphate dehydrogenase-6-phosphogluconolactonase (Plasmodium falciparum 3D7); test: PfG6PD enzyme inhibitors, primary screen, biochemical, fluorescence intensity, uHTS (AID 504690); conditions: PfGluPho enzyme, NADPH resazurin-diaphorase fluorescence; at 20 µM; hits give high values;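 also: 0% = DMSO wells with substrate and 100% = DMSO wells lacking glucose-6-phosphate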

O=C(CSC1c2ccccc2-c2ccccc21)N/N=C/c1ccccc1 was tested, and the inhibition was 62.4% (active).
With COc1cccc(-c2nc3ccc(N4CCN(C)CC4)cc3[nH]2)c1 the inhibition was 64.4% (active).
Cc1cc(C)c2c(c1)NP(=S)(c1ccccc1)N2 (stereo not given) was tested, and the inhibition was 63.6% (active).
With COC(=O)N(c1ccc(OC)cc1)P1(=S)OCCC(C)O1 (stereo not given) the inhibition was 81.9% (active).
With O=C1NC(=O)N(Cc2ccco2)C(=O)/C1=C\c1ccc(-c2ccc(F)cc2)o1 the inhibition was 72% (active).
In the case of O=C1NC(=O)N(c2ccccc2)C(=O)/C1=C/c1ccc([N+](=O)[O-])s1, the inhibition is reported as 64.8% (active).

In order of rising inhibition:
1. COc1ccccc1C1=NCc2nnc(CSC)n2-c2ccc(Cl)cc21  -31.3%
2. Nc1ccc(C(=O)N/N=C2/CN3CCC2CC3)cc1  -10.7%
3. CCC1(C)CC(CCNCc2ccc(N(C)C)cc2)(c2ccc(F)cc2)CCO1 (stereo not given)  -7.55%
4. C[C@]12CCCCC1=CC(=O)C1C2CC[C@@]2(C)C1C[C@@H](F)[C@@H]2O (stereo not given in full)  -7.47%
5. Nc1ccc(Cc2ccc(N)c(Cl)c2)cc1Cl  -5.41%
6. C/C=C/CC1(CC)C(=O)NC(=S)NC1=O  -4.76%
7. CCOP(=S)(OCC)SCOC(=O)NCC(=O)OC  -4.03%
8. C=CCn1c(O)c(/C=N/N2CCOCC2)c(=O)[nH]c1=S  -2.25%
9. c1ccc(C(CN2CCCCC2)c2ccccc2)cc1  -1.44%
10. C[C@@]1([C@@H](NP(=O)(c2ccccc2)c2ccccc2)c2ccccc2)C[C@H]1CCO  -0.29%
11. O=C(CN1CCCCC1)Nc1ccc(Br)cc1C(=O)c1ccccc1Cl  0.87%
12. CN1CCN(c2cc(N3CCNCC3)ccc2[N+](=O)[O-])CC1  1.22%
13. CCOP(=O)(OCC)C(NC(=O)c1ccc(C)cc1)C(Cl)(Cl)Cl (stereo not given)  1.69%
14. O=C1NC(=O)N(CCc2ccc(F)cc2)C(=O)/C1=C/C=C/c1ccccc1  4.03%
15. N#Cc1ccc(Cn2cc(C(=O)c3ccco3)c3ccccc32)cc1  4.04%
16. O=C(NCC(c1cccnc1)N1CCN(c2ccccc2)CC1)Oc1ccccc1 (stereo not given)  7.5%
17. COC(=O)C1=C(c2cccc(OCc3ccccc3)c2)C[C@@H]2CC[C@H]1N2C(=O)NCc1ccc(Br)cc1  9.43%
18. CCOP(=S)(OCC)C(O)CCCCCn1c(=O)c(F)cn(C2CCCO2)c1=O (stereo not given)  11.4%
19. O=C1NC(=O)N(c2ccc(F)cc2)C(=O)/C1=C/c1ccc2c(c1)CCCN2Cc1ccccc1  18.3%
20. CC(=O)OC1C2(CC3N4C(=O)C5(CO)SSC4(CC31O)C(=O)N5C)OC(C)C(C)(C)C2=O (stereo not given)  19.4%
21. CCOCCc1c(O)[nH]c(=S)[nH]c1=O  21.3%
22. COc1ccc(N2C(=O)/C(=C/c3ccco3)C(=O)NC2=S)cc1  23.2%
23. COc1ccc2c(c1)NP(=S)(c1ccccc1)N2 (stereo not given)  46.5%
24. COc1cccc(N2C(=O)NC(=O)/C(=C\c3ccc([N+](=O)[O-])s3)C2=O)c1  56%
